From PubChem
In the library only some 1.2% were active in any assay of this set; here they are far more common.
GSH bead fluor = compound fluoresces at 488/530 nm on GSH beads; GSH beads flow cytometry, compound fluorescence 488/530 nm; hits give high values; fluorescence (KMESF) at 10 µM; actives 0.25% (n = 190,000); AID 1776; in the data active means fluorescence above about 89;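 further: glutathione beads carrying GST-tagged Bcl family fusion proteins plus one bare bead set; values are compound well signal with DMSO vehicle wells as background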
RGS16-Gao HTS = RGS16-Galphao interaction regulator (human); O15492+P09471; bead-based flow cytometry RGS16-Galphao binding, fluorescence; actives lie on both sides; binding response (% of control), % at 10 µM; actives 0.38% (n = 220,000); call rule not given here;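 further: Galphao activated by GDP with aluminum fluoride before binding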
Target sequence (O15492 whole entry, looked up): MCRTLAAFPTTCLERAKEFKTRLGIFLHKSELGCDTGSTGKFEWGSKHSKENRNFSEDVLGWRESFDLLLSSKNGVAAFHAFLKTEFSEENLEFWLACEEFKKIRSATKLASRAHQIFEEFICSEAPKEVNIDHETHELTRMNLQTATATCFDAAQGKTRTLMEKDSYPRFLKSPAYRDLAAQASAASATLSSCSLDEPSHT
Target sequence (P09471 whole entry, looked up): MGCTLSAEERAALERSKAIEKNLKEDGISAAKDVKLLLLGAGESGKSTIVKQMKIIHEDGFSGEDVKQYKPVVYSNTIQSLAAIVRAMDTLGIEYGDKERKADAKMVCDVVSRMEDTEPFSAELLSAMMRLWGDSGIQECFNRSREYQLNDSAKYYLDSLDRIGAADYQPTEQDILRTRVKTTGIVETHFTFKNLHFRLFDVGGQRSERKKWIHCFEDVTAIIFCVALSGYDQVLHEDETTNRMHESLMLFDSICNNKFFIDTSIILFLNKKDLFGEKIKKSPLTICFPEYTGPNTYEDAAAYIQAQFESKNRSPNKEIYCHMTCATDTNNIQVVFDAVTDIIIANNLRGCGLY
RGS7-Gao = modulates binding of RGS7 to human Galphao; P09471; Multiplexed bead flow cytometry; actives lie on both sides; binding response (% of control), % at 10 µM; actives 0.35% (n = 220,000); in the data active means binding response below about 49% or above about 150%; inconclusive means no clear call, values can overlap the other calls; inactive means in between;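 further: fluorescent Galphao held in activated GDP-AlF4 state binding bead-coupled RGS7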
Target sequence (P09471 whole entry, looked up): as above
Avidin fluor = compound fluoresces at 488/530 nm on avidin beads; actives 0.38% (n = 220,000); fluorescence (KMESF) at 10 µM; compound fluorescence 488/530 nm, flow cytometry; hits give high values; in the data active means fluorescence above about 47
RGS8-Gao = modulates binding of RGS8 to human Galphao; P09471; AID 1423; multiplexed bead flow cytometry; actives lie on both sides; actives 0.34% (n = 220,000); response (percent of control binding), % at 10 µM; in the data active means response below about 60% or above about 140%; inactive means in between;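 further: Galphao activated as the GDP aluminium fluoride complex binding bead-coupled RGS8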
RGS4-Gao reg = human RGS4-Galphao interaction regulation. P09471. Multiplexed bead flow cytometry, RGS4-Galphao binding; actives lie on both sides. binding response (% of control), % at 10 µM. actives 0.33% (n = 220,000). AID 1415; in the data active means binding response below about 49% or above about 150%; inactive means in between;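 further: fluorescent Galphao activated with aluminum fluoride binding bead-coupled RGS4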
Numbers without * were called inactive; ? = inconclusive; . = not tested or not shown; [ ] = dose if it differs, or a comment.

SMILES	GSH bead fluor	RGS16-Gao HTS	RGS7-Gao	Avidin fluor	RGS8-Gao	RGS4-Gao reg
Cc1ccc(CC23CN4CCN(CC(C4)C2O)C3)c(C)c1 (stereo not drawn)	22	100.8	121.2	69*	97.1	103.3
Nc1nc2ccc(O)cc2s1	187*	102.3	101.3	5	101.8	95.4
Cc1ccccc1NC(=O)C1CCCN1C(=O)NC1CCCCC1 (stereo not drawn)	263*	104.2	102.5	8	102.7	102.4
O=C(COC(=O)Cn1cnc2ccccc21)NCc1ccc(F)cc1	15	102.8	?	9	101.6	101.4
Cc1cc2oc(=O)cc(Cn3ccnc3)c2cc1C	273*	102.5	96.5	8	98.5	102.6
Cc1ccc(NS(=O)(=O)c2ccc(C3CCCCC3)cc2)cc1	20	103	102	14	102	100
O=C(CN1CCC(NC(=O)c2ccco2)CC1)Nc1cccc2ccccc12	120*	109.0	116.5	6	107.2	118.7
Cc1ccccc1N1CCN(S(=O)(=O)c2ccccc2)CC1	98*	105.8	104.5	12	106.3	107.2
COCCCNC(=O)CSC1=Nc2ccccc2C2=NC(c3ccccc3)C(=O)N12 (stereo not drawn)	12	107.9	122.0	69*	102.9	101.3
Cc1cc(NC(=O)CSc2nc3c(c(=O)n2-c2ccc(Br)cc2)SCC3)no1	16	35.8	92.5	5	81.7	85.6
CN1CCCC(OC(=O)c2cc(Cl)ccc2Cl)C1 (stereo not drawn)	258*	101.6	100.4	7	99.8	96.7
CN(C(=O)c1cc2nc(-c3ccco3)cc(C(F)(F)F)n2n1)C1CCCCC1	31	35.5	35.1*	5	46.6*	38.7*
CCCCN1C(=O)N(C)C2C1N(C)C(=O)N2CCCC (stereo not drawn)	130*	123.8	103.0	5	106.4	104.7
COc1ccc(OCC(=O)OCC(=O)N2CC(=O)Nc3ccccc32)cc1	.	104.0	?	4	103.8	101.2
Cc1ccc(C(=O)COC(=O)c2ccc3c(c2)C(=O)N(c2cccc4ncccc24)C3=O)cc1	2	134.2	100.5	23	98.2	161.8*[activator]
O=C(CCCOc1ccccc1)N1CCN(c2ccc(F)cc2)CC1	33	104.4	101.6	17	101.4	102.6
Cc1ccc(C(=O)NC2c3ccccc3-c3ccccc32)cc1	19	99.2	142.8	60*	100.2	106.6
O=C(CSc1nnc(Nc2ccccc2)s1)NCc1ccco1	10	106.8	106.4	12	101.9	103.6
Cc1ccc(C(=O)NC2CCc3ccccc3C2=O)cc1 (stereo not drawn)	16	90.3	91.6	16	94.0	89.8
CCc1sc(C(C2C(=O)CC(C)(C)CC2=O)C2C(=O)CC(C)(C)CC2=O)cc1[N+](=O)[O-]	11	92.9	81.9	9	90.2	94.0
CC(=O)Nc1nonc1-c1nc2ccccc2n1CC1CC1	13	80.3	116.5	57*	92.5	100.8
CN(Cc1ccccc1)S(=O)(=O)c1ccc(NS(=O)(=O)Cc2ccccc2)cc1	11	103.9	106.7	50*	100.7	99.8
COc1cccc(C(=O)Nc2c(C)n[nH]c2C)c1	17	118.6	116.5	55*	104.6	117.4
O=[N+]([O-])c1cc(C(F)(F)F)c(Cl)cc1N1CCN(CCO)CC1	15	99.3	99.6	22	101.9	102.6
Cc1cc(C)n2nc3nc(N4CCCC4)nc(-c4ccccc4)c3c2n1	9	97.1	115.0	58*	102.5	104.1
SMILES	GSH bead fluor	RGS16-Gao HTS	RGS7-Gao	Avidin fluor	RGS8-Gao	RGS4-Gao reg
O=c1c(-c2ccnn2-c2ccccc2F)cnc2n1CCS2	249*	96.9	101.8	7	101.4	101.3
Cc1cc(=O)oc2cc(OCc3nnc(-c4ccccc4Br)o3)ccc12	12	100.6	103.5	49*	97.6	97.6
CC1(c2ccccc2)NC(=O)N(CCOc2ccccc2)C1=O (stereo not drawn)	263*	103.7	102.2	7	100.0	103.0
CN(C)C(=O)NC(NC(=S)Nc1ccccc1)C(Cl)(Cl)Cl (stereo not drawn)	12	97.0	85.1	8	91.1	95.0
O=C(Cn1cnc2ccccc21)NCc1ccccc1	33	102.6	135.8	58*	100.7	105.3
c1coc(CNC2CCCCCCC2)c1	11	110.6	140.8	84*	69.0	91.0
Cc1cc2cc(CNC(=O)c3ccc(C)c([N+](=O)[O-])c3)ccc2[nH]1	14	101	101	4	101	105
C=CCn1c(Cc2c[nH]c3ccccc23)n[nH]c1=S	33	102.8	99.8	10	101.6	99.7
O=C(c1ccco1)N1CCN(C(c2ccc(F)cc2)c2nnnn2Cc2cccs2)CC1 (stereo not drawn)	260*	126.7	100.9	7	110.6	106.5
CC(OC(=O)CCCc1nc2ccccc2s1)C(N)=O (stereo not drawn)	26	95.1	100.2	11	98.2	96.7
CN(C=C1C(=O)CC(C)(C)CC1=O)CCN1CCNCC1	10	98.7	98.7	8	99.7	102.0
Cc1nc(N2CCN(c3ccccc3)CC2)[nH]c(=O)c1Cc1cccc2ccccc12	23	93.7	148.1	197*	95.8	113.9
COc1ccccc1-n1c(SCC(N)=O)nnc1-c1ccc(S(=O)(=O)N2CCCCC2)cc1	29	96.8	98.2	4	100.2	96.6
O=C(CSc1nnc2n1CCCN2C(=S)Nc1ccc(Cl)cc1)c1ccccc1	16	103.6	100.5	8	101.5	101.5
Cc1ccccc1N/C(SCc1ccc(Cl)cc1)=C(/C#N)C(=O)NCc1ccco1	24	104.1	140.2	115*	100.5	107.5
CCOc1ccc2nc(Nc3nc(CSc4nnnn4-c4ccccc4)cc(=O)[nH]3)nc(C)c2c1	23	106.5	103.7	6	103.5	102.6
CCN(CC)C(=O)C(C)OC(=O)COc1ccc(Cl)cc1Cl (stereo not drawn)	9	100.8	99.3	16	99.8	98.6
O=Nc1c(O)n(Cc2cccc(Cl)c2)c2ccccc12	23	98.2	101.9	27	100.3	103.0
CC(=O)c1ccc(NS(=O)(=O)c2ccc(N)cc2)cc1	12	69.2	94.6	15	92.8	93.2
O=C(CSc1nc(O)cc(=O)n1C1CCCC1)Nc1cccc(Cl)c1Cl	26	99.6	101.2	12	100.6	100.5
NC(N)=N/N=C/c1ccc(Br)cc1	14	100.4	100.6	11	104.2	99.1
CN1CCN(Cc2oc(CO)cc(=O)c2O)CC1	15	97.5	98.5	4	98.9	99.0
CC1Cc2ccccc2N1C(=O)CSc1nnnn1C (stereo not drawn)	251*	37.5	101.7	3	94.1	94.5
